Compound activity (PubChem)
This is a sample that favours compounds with a hit; in the whole collection about 12% have one here.
HP1b binding inh: inhibitors of HP1-beta chromodomain binding to methylated histone tails | P83916 | 390,000 tested, 0.56% active | Potency, µM (doses to about 114 µM), inactives show at the top dose activity change, negative = inhibition, usual class: inhibitors | AlphaScreen HP1-beta / biotin-H3K9me3 peptide binding; note: nearly all actives have a fitted effect of over 70% in size
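HP1-beta protein (50 nM final) preincubated 30 min at room temperature with biotinylated H3(1-18)K9me3 peptide (50 nM) in PBS pH 7.4, 0.01% Tween-20, then compound added for 30 min. AlphaScreen streptavidin donor/nickel chelate acceptor beads (10 ug/mL final), 30 min dark, luminescence read.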
Sfp PPTase inh: Sfp phosphopantetheinyl transferase inhibition. Q9F4F7. Biochemical Sfp PPTase activity, qHTS. Potency, µM, inactives show largest response in the series, negative = inhibition, most hits filed as inhibitors. 310,000 tested, 3.5% active;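 note: the enzyme is Sfp with the accession as filed and its product quenches rhodamine fluorescence; 0% = enzyme reaction without inhibitor and -100% = no enzyme wells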
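With Hepes-Na pH 7.6 buffer containing 10 mM MgCl2, Sfp (15 nM) modified BHQ-2-YbbR (12.5 uM) using rhodamine-CoA (5 uM). Two reads 30 minutes apart at 525/598 nm yielded each well's rate.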
BAZ2B inh: blocks human BAZ2B | AID 504333 | 360,000 tested, 4.4% active | Potency, µM (doses to about 114 µM), for inactives: top-dose activity change, negative = inhibition, actives largely listed as inhibitors | AlphaScreen BAZ2B-H3K14Ac peptide displacement | Q9UIF8; note: % is set by controls: 0 for no effect and ±100 for the full control effect; nearly all actives have a fitted effect of over 60% in size
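AlphaScreen displacement: compounds (up to 110uM) incubated 30 min at room temperature with a preformed 50 nM BAZ2B/50 nM biotinylated H3K14Ac peptide complex in PBS pH 7.4 with Tween-20. Donor and acceptor beads at 10 ug/mL final added, 20 min light-protected before reading.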
L3MBTL1 inh: inhibitors of human L3MBTL1. Q9Y468. AID 485360. AlphaScreen L3MBTL1–H3K9me1 peptide binding. 230,000 tested, 0.66% active. Potency, µM (top dose mostly 57.1 µM), for inactives: top-dose activity, negative = inhibition, hits mostly inhibitors; note: % is set by controls: 0 for no effect and ±100 for the full control effect; nearly all actives have a fitted effect of over 60% in size
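AlphaScreen assay: L3MBTL1 (50 nM final) was preincubated 30 min at room temperature with biotinylated H3(1-15)K9me1 peptide (75 nM final), then 30 min with library compounds; streptavidin donor and nickel chelate acceptor beads (10 ug/mL final) added, 30 min dark.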
JMJD2A Tudor inh: JMJD2A Tudor domain (human) inhibition; AlphaScreen JMJD2A-Tudor / H3K4me3 peptide binding; Potency, µM (titrated, usually from 114 µM), inactives show at the highest dose activity change, negative = inhibition, usual class: inhibitors; O75164; 390,000 tested, 4.4% active; note: % is set by controls: 0 for no effect and ±100 for the full control effect; nearly all actives have a fitted effect of over 50% in size
Target sequence (O75164 whole entry, looked up, the tested form may be a part): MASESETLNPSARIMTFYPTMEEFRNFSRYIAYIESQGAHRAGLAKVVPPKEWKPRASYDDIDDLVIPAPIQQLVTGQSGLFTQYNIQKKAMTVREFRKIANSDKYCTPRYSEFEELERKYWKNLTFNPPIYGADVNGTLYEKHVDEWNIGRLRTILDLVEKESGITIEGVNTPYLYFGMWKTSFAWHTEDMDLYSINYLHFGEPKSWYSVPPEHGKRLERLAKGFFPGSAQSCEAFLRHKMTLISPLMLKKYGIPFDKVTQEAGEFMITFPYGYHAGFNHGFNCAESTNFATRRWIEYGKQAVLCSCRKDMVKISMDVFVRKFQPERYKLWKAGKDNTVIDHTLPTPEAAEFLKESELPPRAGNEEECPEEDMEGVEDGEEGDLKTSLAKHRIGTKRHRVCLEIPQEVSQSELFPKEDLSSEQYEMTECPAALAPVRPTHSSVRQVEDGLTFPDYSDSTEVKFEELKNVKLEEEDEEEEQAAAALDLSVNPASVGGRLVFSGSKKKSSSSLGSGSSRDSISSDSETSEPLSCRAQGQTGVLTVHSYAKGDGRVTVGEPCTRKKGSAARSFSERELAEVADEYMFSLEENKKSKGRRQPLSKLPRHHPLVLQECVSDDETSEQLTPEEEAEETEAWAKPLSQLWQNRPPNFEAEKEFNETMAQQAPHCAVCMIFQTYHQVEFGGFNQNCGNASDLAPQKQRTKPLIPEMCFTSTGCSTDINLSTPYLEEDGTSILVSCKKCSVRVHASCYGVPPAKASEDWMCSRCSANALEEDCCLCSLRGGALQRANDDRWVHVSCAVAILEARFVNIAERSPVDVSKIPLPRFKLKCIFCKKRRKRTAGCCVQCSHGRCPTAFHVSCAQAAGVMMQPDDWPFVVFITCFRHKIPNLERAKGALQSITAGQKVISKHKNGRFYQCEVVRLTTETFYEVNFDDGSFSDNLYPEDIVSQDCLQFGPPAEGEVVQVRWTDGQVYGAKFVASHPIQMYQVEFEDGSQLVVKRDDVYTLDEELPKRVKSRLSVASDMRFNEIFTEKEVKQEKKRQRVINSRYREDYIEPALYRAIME
G9a block: blocks human histone lysine methyltransferase G9a; Q96KQ7; G9a H3K9 monomethylation, AlphaScreen, 2 h; Potency, µM (titrated, usually from 102 µM), inactives show top-dose activity, negative = inhibition, actives largely listed as inhibitors; 350,000 tested, 8.8% active; note: % is set by controls: 0 for no effect and ±100 for the full control effect; nearly all actives have a fitted effect of over 75% in size
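Signal arises when biotinylated H3K9 peptide, once monomethylated, bridges streptavidin donor and antibody-captured acceptor beads. Enzyme at 20 nM was preincubated 15 min with test compounds; peptide 500 nM and SAM 20 uM then reacted for 2 h.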
Numbers without * were called inactive; [ ] = another dose, or the depositor's remark. Calls come from the whole dose curve; as a rule, active = well fitted curve in the direction sought with a large enough effect; inconclusive = small, poorly fitted or top-dose-only effect, or another doubt; inactive = no such curve, though single readings can be large; an effect the other way counts as inactive or inconclusive. Potency is the fitted concentration of half-maximal effect.

Results for COCCCNCC(=O)Nc1ccc(OC(F)(F)F)cc1 ?
HP1b binding inh: -10%; Sfp PPTase inh: 2%; BAZ2B inh: inconclusive; L3MBTL1 inh: 8%; JMJD2A Tudor inh: 2.8µM*; G9a block: 8.9µM*

What do the screens show for `CSc1nnc(-c2ccc([N+](=O)[O-])cc2)o1`?
HP1b binding inh: -11%; Sfp PPTase inh: 5%; BAZ2B inh: -17%; L3MBTL1 inh: -7%; JMJD2A Tudor inh: -12%; G9a block: inconclusive

What do the screens show for `Cc1ccc(NC(=O)CCC(=O)N2Cc3ccccc3Oc3ncccc32)cc1Cl`?
HP1b binding inh: 5%; BAZ2B inh: -7%[57.1 µM]; JMJD2A Tudor inh: -24%; G9a block: -17%[59 µM]

How did COc1ccc(N2CCN(C(=O)CCCOc3cc(=O)n(C)c4ccccc34)CC2)cc1 do in these assays?
HP1b binding inh: -6%; Sfp PPTase inh: -5%; BAZ2B inh: inconclusive; L3MBTL1 inh: -4%; JMJD2A Tudor inh: inconclusive; G9a block: 79µM*

How did CC1=C(C(=O)Nc2ccc(C)cc2C)C(CC(C)C)n2nc(SCc3ccccc3C)nc2N1 (stereo unspecified) do in these assays?
HP1b binding inh: 16%; BAZ2B inh: 2%; JMJD2A Tudor inh: -11%; G9a block: -1%[59 µM]

How did COC(=O)c1cc(=O)n(CCc2ccccc2)c(=Nc2ccc(F)cc2)s1 do in these assays?
HP1b binding inh: -8%; Sfp PPTase inh: -4%; BAZ2B inh: -38%; L3MBTL1 inh: -9%; JMJD2A Tudor inh: inconclusive; G9a block: 7.1µM*

How did COc1cc(OC)c2c(c1C(CCN1CCOCC1)c1ccc(N(C)C)cc1)OC(=O)CC2c1ccc(N(C)C)cc1 (stereo unspecified) do in these assays?
HP1b binding inh: 14µM*; Sfp PPTase inh: -17%; BAZ2B inh: 10µM*; JMJD2A Tudor inh: 6.3µM*; G9a block: -168%[59 µM]

How did CNc1ncnc(Sc2nc(N)nc3nc[nH]c23)c1[N+](=O)[O-] do in these assays?
HP1b binding inh: 28%; JMJD2A Tudor inh: 32µM*

Results for CC(C)S(=O)(=O)C1=NSC2=NC(=O)/C(=C\c3ccc(OC(=O)c4ccco4)cc3)C(=N)N21 ?
HP1b binding inh: 32%; Sfp PPTase inh: 2%; BAZ2B inh: inconclusive; JMJD2A Tudor inh: 7%; G9a block: 19%[0.0925 µM]

How did Cc1ccc2[nH]c(=O)c(C(c3nnnn3C3CCCC3)N3CCCc4ccccc43)cc2c1 (stereo unspecified) do in these assays?
HP1b binding inh: -9%; Sfp PPTase inh: 8.9µM*; BAZ2B inh: -34%; L3MBTL1 inh: 10%; JMJD2A Tudor inh: inconclusive; G9a block: inconclusive

Results for C[N+]1(C2CCC3CCC2C3O)CCCC1 (stereo unspecified) ?
HP1b binding inh: 27%; Sfp PPTase inh: 6%; BAZ2B inh: 50µM*; L3MBTL1 inh: 3%; JMJD2A Tudor inh: 4%; G9a block: 11µM*

Results for COc1ccc(N/C=C2\CCOC2=O)cc1 ?
HP1b binding inh: 7%; Sfp PPTase inh: 18%; BAZ2B inh: -1%; L3MBTL1 inh: 6%; JMJD2A Tudor inh: -24%; G9a block: 9%[59 µM]

What do the screens show for `COc1ccccc1NC(=O)CN1CC(=O)Nc2ccccc21`?
HP1b binding inh: 37%; Sfp PPTase inh: 9%; L3MBTL1 inh: -7%; JMJD2A Tudor inh: 9%; G9a block: 20µM*

What do the screens show for `Cc1ccc(/C=C(\C#N)C(=O)NC(C)C)o1`?
HP1b binding inh: 17%; Sfp PPTase inh: 13%; BAZ2B inh: -4%; L3MBTL1 inh: 1%; JMJD2A Tudor inh: -6%; G9a block: 5%

How did CCOC(=O)c1ccccc1NC(=O)c1ccc2c(SCC(=O)O)c3c(nc2c1)CCCC3 do in these assays?
HP1b binding inh: 6%[57 µM]; Sfp PPTase inh: -29%; BAZ2B inh: 50µM*; JMJD2A Tudor inh: -30%; G9a block: inconclusive

What do the screens show for `O=C(NNc1cc(Br)c(O)c(Br)c1)c1ccccc1`?
HP1b binding inh: 40µM*; Sfp PPTase inh: -56%; BAZ2B inh: 8.9µM*; JMJD2A Tudor inh: 8.9µM*; G9a block: 5µM*

Results for O=c1oc2c(CN3CCOCC3)c(O)c(Cl)cc2c2c1CCCC2 ?
HP1b binding inh: 16%; Sfp PPTase inh: 56µM*; BAZ2B inh: 11%; L3MBTL1 inh: 33%; JMJD2A Tudor inh: -2%; G9a block: 79µM*

Results for O=C(COc1ccc2ccccc2c1)NNC(=O)c1cnccn1 ?
HP1b binding inh: 48%; Sfp PPTase inh: 10%; BAZ2B inh: -23%; L3MBTL1 inh: 11%; JMJD2A Tudor inh: -6%; G9a block: 0.63µM*

Results for Fc1cccc(/C=N/n2c(C3CCCCC3)n[nH]c2=S)c1 ?
HP1b binding inh: 28%; Sfp PPTase inh: 5%; BAZ2B inh: 18%; JMJD2A Tudor inh: -14%; G9a block: inconclusive

How did CC(=O)c1ccccc1C(=O)N1CCCC(C(=O)c2ccc(C(F)(F)F)cc2)C1 (stereo unspecified) do in these assays?
HP1b binding inh: 36%; Sfp PPTase inh: 7%; BAZ2B inh: -15%[57.1 µM]; JMJD2A Tudor inh: 6%; G9a block: -8%

Results for COc1ccc2[nH]c(-c3ccc(C)cc3)cc(=O)c2c1 ?
HP1b binding inh: 39%; Sfp PPTase inh: 12%; BAZ2B inh: 7%; L3MBTL1 inh: 12%; JMJD2A Tudor inh: -15%; G9a block: 79µM*

How did O=C(N/N=C/c1cccn1-c1ccccc1)c1ccncc1 do in these assays?
HP1b binding inh: -10%; Sfp PPTase inh: 4%; BAZ2B inh: inconclusive; JMJD2A Tudor inh: -30%; G9a block: 55%[59 µM]

Results for Cc1ccc(NNC(=O)Nc2ccc(Cl)cc2)nn1 ?
HP1b binding inh: inconclusive; Sfp PPTase inh: 8.9µM*; BAZ2B inh: -23%; JMJD2A Tudor inh: 79µM*; G9a block: 4µM*

How did O=C(CSC(=S)N1CCCC1)N1CCN(S(=O)(=O)c2cccc([N+](=O)[O-])c2)CC1 do in these assays?
HP1b binding inh: 1%; Sfp PPTase inh: 50µM*; BAZ2B inh: -14%; JMJD2A Tudor inh: -19%; G9a block: 40µM*

How did C=CCN1C(=O)CS/C1=N\S(=O)(=O)c1ccc(Cl)cc1 do in these assays?
HP1b binding inh: 21%; Sfp PPTase inh: 8%; BAZ2B inh: -18%; L3MBTL1 inh: 1%; JMJD2A Tudor inh: -9%; G9a block: -39%

How did COC(=O)c1ccc(NC(=O)C2C3C=CC(C3)C2C(=O)O)cc1 (stereo unspecified) do in these assays?
HP1b binding inh: 21%; Sfp PPTase inh: -2%; BAZ2B inh: 3%; JMJD2A Tudor inh: 0%; G9a block: 8%

How did CSCCC(NC(=O)c1cccc(S(=O)(=O)N2CCN(C(C)=O)CC2)c1)c1nc2ccccc2[nH]1 (stereo unspecified) do in these assays?
HP1b binding inh: 37%; JMJD2A Tudor inh: -19%

How did CN1CCN(c2ccccc2NC(=O)c2ccc([N+](=O)[O-])o2)CC1 do in these assays?
HP1b binding inh: 19%; Sfp PPTase inh: -1%; BAZ2B inh: inconclusive; JMJD2A Tudor inh: -17%
